Data taken from PubChem BioAssay AID1159580 (chemical genetic matrix, 2015).
Values joined by “and” are separate entries in the source; they are usually repeats but may differ in a detail not shown here. Equal values may be shown once. The whole screen tested about 5,500 compounds, of which about 2,000 (36%) were called active. About 18% were inconclusive and are not listed. Rule as the data show it: active = normalized growth mostly below about 0.91 (no sharp cut-off); inconclusive = no clear call, values can overlap the other calls; inactive = mostly above about 0.92. Some of the results follow.

Assay: chemical genetic growth profiling, strain panel (AID 1159580);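 also: tested at 20 µM; growth read once vehicle control cultures reached saturation at 30 °C; 1 = growth at the plate median or of vehicle wells; lower values mean less growth of the strain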
Settings: S. cerevisiae deletion strains, growth OD

Measured: normalized growth

CCCCOc1cc(C(=O)NCCN(CC)CC)c2ccccc2n1
inactive: locus YAL021C, strain ccr4, hits give low values 0.956 | locus YAL026C, strain drs2, hits give low values 0.986 | locus YAL030W, strain snc1, hits give low values 0.972 | locus YBL061C, strain skt5, hits give low values 0.97 | locus YBR009C, strain hhf1, hits give low values 0.97 | locus YBR021W, strain FUR4, hits give low values 1.02 | locus YBR023C, strain chs3, hits give low values 0.977 | locus YBR171W, strain sec66, hits give low values 0.947 | locus YBR229C, strain ROT2, hits give low values 1.01 | locus YBR231C, strain swc5, hits give low values 0.959 | locus YBR279W, strain paf1, hits give low values 0.998 | locus YCL011C, strain gbp2, hits give low values 0.987 | locus YCL016C, strain dcc1, hits give low values 1.01 | locus YCL029C, strain bik1, hits give low values 1.01 | locus YCL061C, strain MRC1, hits give low values 0.967 | locus YCL069W, strain vba3, hits give low values 0.984 | locus YCR088W, strain abp1, hits give low values 0.954 | locus YDL005C, strain med2, hits give low values 0.972 | locus YDL035C, strain GPR1, hits give low values 1.03 | locus YDL040C, strain nat1, hits give low values 0.96 | locus YDL074C, strain BRE1, hits give low values 1 | locus YDL101C, strain DUN1, hits give low values 1 | locus YDL134C, strain PPH21, hits give low values 1.03 | locus YDL185W, strain tfp1, hits give low values 1.01 | locus YDL192W, strain arf1, hits give low values 1 | locus YDR001C, strain nth1, hits give low values 0.933 | locus YDR069C, strain doa4, hits give low values 0.932 | locus YDR101C, strain arx1, hits give low values 1.01 | locus YDR137W, strain rgp1, hits give low values 1.02 | locus YDR159W, strain sac3, hits give low values 0.973 | locus YDR162C, strain NBP2, hits give low values 1.01 | locus YDR195W, strain ref2 0.932 | locus YDR297W, strain sur2, hits give low values 0.966 | locus YDR318W, strain mcm21, hits give low values 0.984 | locus YDR334W, strain swr1, hits give low values 0.925 | locus YDR335W, strain msn5, hits give low values 0.942 | locus YDR388W, hits give low values 0.995 | locus YDR392W, strain spt3, hits give low values 1.05 | locus YDR502C, strain sam2, hits give low values 0.996 | locus YEL003W, strain gim4, hits give low values 0.959 | locus YEL037C, strain rad23, hits give low values 0.968 | locus YEL061C, strain CIN8 (second series), hits give low values 0.941 | locus YEL061C, strain CIN8, hits give low values 1 | locus YER015W, strain faa2, hits give low values 0.973 | locus YER016W, strain bim1, hits give low values 1.01 | locus YER110C, hits give low values 1 | locus YER111C, strain swi4, hits give low values 0.966 | locus YER155C, strain BEM2 (second series), hits give low values 0.886 | locus YER155C, strain BEM2, hits give low values 0.998 | locus YER167W, strain BCK2, hits give low values 1 | locus YFR010W, strain ubp6, hits give low values 0.94 | locus YGL078C, strain dbp3, hits give low values 0.995 | locus YGL086W, strain mad1, hits give low values 0.992 | locus YGL167C, strain pmr1, hits give low values 0.939 | locus YGL173C, strain kem1, hits give low values 0.966 | locus YGL227W, strain vid30, hits give low values 0.956 | locus YGL240W, strain doc1, hits give low values 0.92 | locus YGL248W, strain PDE1, hits give low values 0.999 | locus YGL253W, strain hxk2, hits give low values 0.995 | locus YGR078C, strain PAC10, hits give low values 1 | locus YGR135W, strain pre9, hits give low values 0.977 | locus YGR252W, strain gcn5, hits give low values 0.914 | locus YHR013C, strain ard1, hits give low values 1.01 | locus YHR027C, strain rpn1, hits give low values 0.973 | locus YHR030C, strain SLT2, hits give low values 1.01 and 1.04 | locus YHR079C, strain IRE1 (second series), hits give low values 0.982 | locus YHR079C, strain IRE1, hits give low values 1.02 | locus YHR094C, strain hxt1, hits give low values 0.991 | locus YHR129C, strain ARP1, hits give low values 1.01 | locus YHR142W, strain chs7, hits give low values 0.974 | locus YHR200W, strain rpn10, hits give low values 0.998 | locus YIL066C, strain RNR3, hits give low values 1.01 | locus YIL073C, strain SPO22, hits give low values 1.03 | locus YIL125W, strain kgd1, hits give low values 0.997 | locus YIR030C, strain dcg1, hits give low values 0.993 | locus YJL092W, strain hpr5, hits give low values 0.979 | locus YJL095W, strain BCK1 (second series), hits give low values 0.966 | locus YJL095W, strain BCK1, hits give low values 0.988 and 1.04 | locus YJL115W, strain asf1, hits give low values 0.94 | locus YJL129C, strain trk1, hits give low values 0.939 | locus YJL134W, strain LCB3, hits give low values 1 | locus YJL154C, strain vps35, hits give low values 0.942 | locus YJL164C, strain tpk1, hits give low values 1 | locus YJL166W, strain qcr8, hits give low values 0.937 | locus YJL168C, strain set2, hits give low values 0.997 | locus YJL187C, strain SWE1 (second series), hits give low values 0.999 | locus YJR043C, strain POL32, hits give low values 1.02 | locus YJR066W, strain TOR1, hits give low values 0.968
